Data: PubChem BioAssay
Activity calls are given as the source filed them. Unless noted, no rule for the calls is given here.

What was measured:
[1] = test system: Wnt5a (protein binding on small-molecule microarray); test: small molecules binding Wnt5a protein – biophysical, small-molecule microarray, 635/667 nm fluorescence, primary screen (AID 1142); conditions: 635 nm fluorescence, higher = more signal;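 also: fluorescence read at 667 nm with signal to noise per printed feature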
[2] = ATP-based viability of Huh7 replicon cells – cell-based, CellTiter-Glo luminescence, basal, 48 h, cytotoxicity control for HCV replication inhibitor project, primary screen (AID 1143); conditions: higher = more signal, called active from +8 up or from −8 down;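 also: Huh7 hepatoma cells carrying a hepatitis C replication reporter with no stimulus; test concentration not given here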
[3] = Pseudomonas biofilm growth suppression – PAO1 strain, BacTiter-Glo luminescence, LB-PBS, primary screen (AID 1144); conditions: P. aeruginosa PAO1 biofilm, 12 h, higher = more signal
[4] = basal CRE-LacZ reporter activity in PC12 – cell-based, unstimulated, primary screen (AID 1145); conditions: no forskolin, luminescence, 4.5 h, higher = more signal, called active from +8 up or from −8 down
[5] = forskolin-driven CRE-LacZ activity in PC12 – cell-based, CRE-LacZ reporter, forskolin-stimulated, primary screen (AID 1146); conditions: luminescence, 4.5 h, higher = more signal, called active from +8 up or from −8 down;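 also: PC12 cells with 6xCRE LacZ reporter stimulated by forskolin 10 µM; beta-galactosidase reporter signal reflecting CREB driven transcription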
[6] = biological target: Streptavidin (Streptomyces avidinii) (UniProt P22629); test: compounds binding control protein streptavidin – biophysical, small-molecule microarray, 635/667 nm fluorescence, artefact control for SMM compound annotation, primary screen (AID 1147); conditions: higher = more signal;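 also: signal reflects streptavidin binding to arrayed compounds as a control protein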
Sequence of Streptavidin (Streptomyces avidinii) (P22629 whole entry, looked up): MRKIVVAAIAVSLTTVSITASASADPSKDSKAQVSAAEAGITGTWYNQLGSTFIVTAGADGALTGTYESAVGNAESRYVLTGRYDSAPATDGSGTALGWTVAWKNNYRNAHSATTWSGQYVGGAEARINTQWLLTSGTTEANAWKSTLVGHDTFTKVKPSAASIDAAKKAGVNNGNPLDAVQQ

[7] = probe aInhba binding on compound microarray – biochemical, small-molecule microarray, 635/667 nm fluorescence, primary screen (AID 1148); conditions: higher = more signal;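 also: score merges 667nm spot fluorescence with signal-to-noise for antibody binding to printed compounds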
Torsin-1A (Homo sapiens) [8] = biological target: Torsin-1A (Homo sapiens) (UniProt O14656); test: TOR1A wild-type binding on microarray – cell lysate, small-molecule microarray, lysate, 635/667 nm, primary screen (AID 1149); conditions: COS7 hTOR1A-WT lysate, 635 nm fluorescence, higher = more signal
Sequence of Torsin-1A (Homo sapiens) (O14656 whole entry, looked up): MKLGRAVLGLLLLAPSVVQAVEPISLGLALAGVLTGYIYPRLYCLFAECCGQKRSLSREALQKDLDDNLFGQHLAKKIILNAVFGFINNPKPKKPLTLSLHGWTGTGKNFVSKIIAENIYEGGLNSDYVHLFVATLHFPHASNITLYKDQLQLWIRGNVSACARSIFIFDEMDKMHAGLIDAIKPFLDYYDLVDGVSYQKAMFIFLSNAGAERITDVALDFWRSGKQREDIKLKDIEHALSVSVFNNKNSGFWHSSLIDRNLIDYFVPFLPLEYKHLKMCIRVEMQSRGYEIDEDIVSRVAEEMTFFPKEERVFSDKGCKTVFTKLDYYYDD

Torsin-1A (Homo sapiens) [9] = biological target: Torsin-1A (Homo sapiens) (UniProt O14656); test: torsin A mutant lysate binding on microarrays – cell lysate, small-molecule microarray, COS7 lysate, 635/667 nm fluorescence, primary screen (AID 1150); conditions: COS7 hTOR1A mutant lysate, 635 nm fluorescence, higher = more signal;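 also: score pools 667 nm emission and signal to noise measuring lysate protein binding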
[10] = test system: Sonic hedgehog protein (Shh); test: Sonic hedgehog microarray binding compounds – biochemical, small-molecule microarray, 635/667 nm fluorescence, primary screen (AID 1151); conditions: 635 nm fluorescence, higher = more signal;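 also: Shh protein binding to compounds spotted on small-molecule microarray slides; score combines spot fluorescence intensity with signal-to-noise across triplicate slides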

Structure (SMILES)	composite z-score [1]	z-score [2]	z-score [3]	z-score [4]	z-score [5]	composite z-score [6]	composite z-score [7]	composite z-score (Torsin-1A (Homo sapiens) [8])	composite z-score (Torsin-1A (Homo sapiens) [9])	composite z-score [10]
COCC1=C2[C@@H](CCc3ccccc3)OB(O)C[C@@H]2[C@@H]2C(=O)N(C)C(=O)[C@@H]2C1	-0.16	0.0876 (inactive)	0.0987 (inactive)	-0.871 (inactive)	1.08 (inactive)	0.0675	-0.113	0.607	-0.0933	0.588
COCCOC(=O)N1C(=O)[C@@]2(c3cc(C#CCCO)ccc31)[C@H](C(N)=O)[C@H]1C(=O)O[C@H](c3ccccc3)[C@H](c3ccccc3)N1[C@@H]2c1ccc(OCCO)cc1	0.622	-0.869 (inactive)	-0.402 (inactive)	-0.141 (inactive)	-0.087 (inactive)	0.438	0.0391	1.47	0.684	1.36
CCOC(=O)C[C@H]1[C@H](OC(=O)c2ccccc2-c2ccccc2)[C@@H](NC(=O)c2ccc3ccccc3n2)c2cc(OCCCO)ccc2N1C(=O)c1ccccc1	0.233	-0.0416 (inactive)	1.12 (inactive)	2.57 (inactive)	0.655 (inactive)	-0.197	-0.0933	-0.0653	0.182	1.37
CCN(CC)c1ccc(N2CC=CC34O[C@@H]5/C=C\CCC(C)OC(=O)C5[C@H]3C(=O)N(C(C)CO)[C@@H]4C2=O)cc1 (stereo not given in full)	-0.0075	0.269 (inactive)	0.515 (inactive)	0.87 (inactive)	0.46 (inactive)	-0.417	-0.0986	-0.0697	-0.116	0.808
CCCC=C(CCC)[C@@H](NC(=O)CCc1ccccc1)c1ccc(C(F)(F)F)cc1	-0.0114	-2.08 (inactive)	0.715 (inactive)	-0.568 (inactive)	0.318 (inactive)	1.07	0.0374	0.983	0.801	-0.37
CCOC(=O)C[C@H]1[C@H](OC(=O)c2ccc(-c3ccccc3)cc2)[C@@H](NC(=O)Cc2ccc(OC)cc2)c2cc(OCCCO)ccc2N1C(=O)Cc1ccc(OC)cc1	-0.0129	0.247 (inactive)	0.00724 (inactive)	0.773 (inactive)	-0.834 (inactive)	-0.0417	-0.128	-0.305	0.0922	-0.259
C=C[C@H](C)[C@H](OC(=O)Nc1ccc(OC)cc1)c1ccc(OCCO)cc1	-0.423	-2.77 (inactive)	0.133 (inactive)	4.89 (inactive)	0.0618 (inactive)	-0.911	-0.314	0.763	0.0508	0.261
CC1(C)C(=O)C(c2ccccc2)=C2CN3C(=O)N(CCc4ccccc4)C(=O)C3(Cc3ccc(F)cc3)C=C21 (stereo not given)	0.198	-1.86 (inactive)	-0.425 (inactive)	0.587 (inactive)	-0.0536 (inactive)	0.326	0.349	-0.448	0.0142	-1.41
COc1ccc([Si](C)(C)[C@H]2[C@H](CC(=O)N3Cc4ccccc4C[C@H]3CO)O[C@@]3(C(=O)N(Cc4ccc(N5C(=O)c6cccc7cccc5c67)cc4)c4ccccc43)[C@@H]2C)cc1	-0.108	-4.09 (inactive)	-0.67 (inactive)	1.04 (inactive)	-1.35 (inactive)	0.294	0.0102	-0.0784	0.837	1.66
CCN(CC)c1ccc(N2CC=CC34O[C@@H]5C=CCCOC(=O)C5[C@H]3C(=O)N(CCO)[C@@H]4C2=O)cc1 (stereo not given in full)	-0.546	-0.055 (inactive)	-0.167 (inactive)	0.191 (inactive)	0.0371 (inactive)	-1.02	-0.163	-0.894	-1.42	-0.0352
COc1cc(NN2C(C(O)c3cc(OC)c(OC)c(OC)c3)C=CC3C(=O)N(c4ccccc4)C(=O)C32)cc(OC)c1OC (stereo not given)	0.582	-2.99 (inactive)	-0.24 (inactive)	0.243 (inactive)	-0.0967 (inactive)	1.8	0.867	-0.152	0.816	-0.317
